Screens as filed in PubChem BioAssay.
Most compounds without a hit are left out; they make up all but 5.5% or so of the library.
Six1-Eya2 blk: blocks human Six1 binding to Eya2. AlphaScreen GST-Six1/His-Eya2 binding, biochemical; stronger effect = lower value. 360,000 compounds, 0.56% hits. Q15475+O00167. activity change, % (no concentration beside the values); in the data active means activity change below about -65%; inconclusive means mostly about -30% to -63%; further: on the % scale 0 is the no-effect control and ±100 the full control effect
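GST-Six1 + His-Eya2 (5X stock: 250/500 nM); Tris pH 8.0, 300 mM NaCl, 0.05% BSA, 0.02% Tween 20; GSH donor/Ni acceptor beads; 1 h 37 °C dark; AlphaScreen readout.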
CBFb-RUNX1 inh: blocks binding between human CBF-beta and RUNX1. Q01196+Q13951. AlphaScreen CBFb-His/RUNX1-biotin binding, biochemical. Potency, µM (series often up to 59.8 µM), for inactives: at the highest dose activity, negative = inhibition, actives largely listed as inhibitors. 230,000 tested, under 10 active; further: % of control where 0% means no effect
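Read-out: AlphaScreen. Format: His-CBF-beta with biotinylated RUNX1 (30 nM each) preincubated 20 min, compound 15 min, Ni-chelate plus streptavidin beads 90 min; room temperature throughout.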
MBNL1 CUG block: MBNL1-poly(CUG) RNA binding inhibition; Q9NR56; TR-FRET MBNL1-His/biotin-(CUG)12 binding, 665/545 ratio; Potency, µM (top dose mostly 57.5 µM), without a hit: at the highest dose activity change, negative = inhibition, actives largely listed as inhibitors; 280,000 compounds, 0.036% hits; AID 2675; active means well fitted inhibition curve with a large enough effect in the signal ratio, with a control signal flat, not every such curve was filed as active; inconclusive means small, poorly fitted or top-dose-only effect, or effect the other way, or a change in a side signal; inactive means no such curve, though single readings can be large or run the other way; the % refers to the signal ratio; further: potency means the concentration at half of the fitted maximal effect; on the % scale 0 is the no-effect control and ±100 the full control effect
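His-tagged MBNL1 binding to biotinylated (CUG)12 RNA was measured by TR-FRET using terbium anti-His antibody (0.055 ng/ul final) and streptavidin-XL665 (5 nM final). Compounds were titrated 92 nM to 58 uM; 60 min at room temperature.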
CtBP-E1A inh: inhibitors of CtBP/E1A interaction. activity change, % (no concentration beside the values). AlphaScreen GST-E1A/His-CtBP binding, 1536-well; stronger effect = lower value. AID 651724. 340,000 compounds, 0.49% hits; in the data active means activity change below about -65%; inconclusive means mostly about -30% to -63%; further: on the % scale 0 is the no-effect control and ±100 the full control effect
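In 5 uL wells, 23 nL compound meets equimolar GST-E1A and His-CtBP (5X stock 125 nM each) for 2 h, 37 °C. Beads (5X, 50 ug/mL) then 1 h, 37 °C, dark.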
RORg inh: inhibitors of mouse ROR gamma transcriptional activity. P51450. Drosophila S2 Gal4-RORgamma UAS-luciferase reporter, 20 h. Potency, µM (highest dose often 53.6 µM), for the others: at the highest dose activity change, negative = inhibition, usual class: inhibitors. 310,000 compounds, 5.4% hits; further: potency means the concentration at half of the fitted maximal effect; on the % scale 0 is the no-effect control and ±100 the full control effect; nearly all actives have a fitted effect of over 60% in size
Target sequence (P51450 whole entry, looked up, the tested form may be a part): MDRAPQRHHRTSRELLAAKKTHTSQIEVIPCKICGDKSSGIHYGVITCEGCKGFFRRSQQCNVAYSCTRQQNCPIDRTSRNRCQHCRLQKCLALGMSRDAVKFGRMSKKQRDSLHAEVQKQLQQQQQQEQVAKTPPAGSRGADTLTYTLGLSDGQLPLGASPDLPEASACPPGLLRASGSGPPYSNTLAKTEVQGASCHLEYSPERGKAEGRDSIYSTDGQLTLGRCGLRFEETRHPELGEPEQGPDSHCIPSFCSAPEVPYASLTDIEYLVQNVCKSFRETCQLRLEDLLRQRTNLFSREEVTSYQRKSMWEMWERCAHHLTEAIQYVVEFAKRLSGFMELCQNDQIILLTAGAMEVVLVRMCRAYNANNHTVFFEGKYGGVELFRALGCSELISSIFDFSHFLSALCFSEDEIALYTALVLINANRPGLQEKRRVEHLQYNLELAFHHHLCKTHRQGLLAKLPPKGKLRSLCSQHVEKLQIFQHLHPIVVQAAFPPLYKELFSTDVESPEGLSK
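Stable Schneider cell line, Gal4 DNA-binding domain fused to ROR gamma, UAS-luciferase. Cmpd 1 hr RT → CuSO4 700 uM final → 20 hr RT → luciferase reagent 10 min → luminescence.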
Gal4-VP16 FLuc: Gal4-VP16 reporter inhibition counter-screen | Drosophila S2 Gal4-VP16 UAS-luciferase, luminescence, 20 h | Potency, µM (series often up to 53.6 µM), for the others: top-dose activity, negative = inhibition, actives largely listed as inhibitors | 310,000 compounds, 3.5% hits;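 further: Gal4-VP16 expression switched on by copper sulfate through the metallothionein promoter; potency means the concentration at half of the fitted maximal effect; on the % scale 0 is the no-effect control and ±100 the full control effect; nearly all actives have a fitted effect of over 50% in size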
Starred values were filed as active, the others as inactive; ? = inconclusive; . = no result shown; [ ] = dose if it differs, or a comment. Unless noted, the call rests on the fitted dose curve; in most records, active means well fitted curve in the direction sought with a large enough effect; inconclusive means small, poorly fitted or top-dose-only effect, or another doubt; inactive means no such curve, though single readings can be large; an effect the other way counts as inactive or inconclusive.

SMILES	Six1-Eya2 blk	CBFb-RUNX1 inh	MBNL1 CUG block	CtBP-E1A inh	RORg inh	Gal4-VP16 FLuc
CC(C)CC1NC(=O)c2cccnc2-n2c1nc1cc(F)ccc1c2=O (configuration not stated)	-5	.	.	-1	.	.
Cc1ccc(C(=O)Nc2cnc3ccccn3c2=O)cc1	5	-8%	?	7	-25%	?
CCC(C)c1c(N)n(S(=O)(=O)c2ccc(C)cc2)oc1=O (configuration not stated)	-77*	.	.	?	.	.
CCCCC(=O)NC(c1ccccc1)c1ccc2cccnc2c1O (configuration not stated)	-66*	.	33%	?	1.3µM*	2.5µM*
Cc1ccc(/C=C2/NC(=O)N(Cc3ccccc3)C2=O)s1	5	-3%	5%	1	-17%	-8%
CCc1nnc(NC(=O)c2ccc(Cl)c(S(=O)(=O)N3CCc4ccccc43)c2)s1	-2	-17%	3%	-10	20µM*	?
COc1ccc2nc(NC(=O)C3COc4ccccc4O3)sc2c1 (configuration not stated)	-2	-1%	-3%	-4	?	-51%
CCOC(=O)c1sc(NC(=S)NC(=O)C2CC2)cc1C	-11	-4%	7%	14	1µM*	1µM*
S=C(NC1CCCCC1)N(CCc1ccccc1)CCc1ccccc1	-10	24%	-16%	.	10µM*	10µM*
Cc1cccc(N2CCN(C(=O)CCC(=O)N3Cc4ccccc4Oc4ncccc43)CC2)c1C	-7	.	-4%	1	42%	0%
CN1C(=O)/C(=C/c2ccccc2OCc2ccccc2F)NC1=S	2	-5%	-4%	8	1.6µM*	-24%
O=S(=O)(NCc1ccccn1)c1cc(Cl)ccc1Cl	-5	.	3%	-6	8.9µM*	10µM*
COC(=O)[C@]1(Cc2ccccc2)N[C@H](CN(C)C(=O)Nc2ccc(Cl)cc2)[C@@H]2C(=O)N(C)C(=O)[C@@H]21	3	.	.	-24	.	.
Cc1cc(OCC(=O)NCCCn2ccnc2)c2c(C)c(C)c(=O)oc2c1	-10	.	7%	-24	-26%	-5%
CON(C)S(=O)(=O)c1cccc(C(=O)Nc2cccc(S(=O)(=O)NC3=NCCCCC3)c2)c1	-1	.	.	4	.	.
CCOc1ccc(N(CC(=O)NCc2ccccc2C)S(C)(=O)=O)cc1	-1	.	-2%	-10	?	?
O=C(Cn1cncn1)N/N=C/c1ccccc1O	-85*	-27%	6%	-94*	8.9µM*	?
Cc1cccnc1NC(=S)NCCc1ccccc1	?	?	0%	?	2.8µM*	10µM*
CNc1sc(C(=O)c2ccccc2F)c(N)c1-c1nc2ccccc2s1	-21	?	?	-24	7.9µM*	13µM*
Cc1cccc(-c2ocnc2C(=O)Nc2ccccc2C(=O)N2CCCC2)c1	4	.	-1%	-9	10%	-10%
CCCCn1c(SCC(=O)c2cc(OC)ccc2OC)nc2cc(S(N)(=O)=O)ccc21	-3	-3%	3%	5	12%	0%
Cc1nnsc1NC(=O)OCc1ccc(Cl)cc1Cl	10	8%	-6%	-2	?	-9%
O=C(CCCN1C(=O)/C(=C/c2ccco2)SC1=S)Nc1ccccc1C(=O)O	?	.	18%	-24	5%	1%
COC(=O)C/C=N/N=C1/NC(=O)/C(=C/C(=O)O)S1	0	-10%	.	.	14%	16%
Oc1ccc2ccccc2c1C=NNc1ccccn1	-18	.	.	-21	.	.
SMILES	Six1-Eya2 blk	CBFb-RUNX1 inh	MBNL1 CUG block	CtBP-E1A inh	RORg inh	Gal4-VP16 FLuc
Cc1ccc2nc(C)c3c(c2c1)OC(C(C)(Cl)Br)C3 (configuration not stated)	-5	12%	0%	5	8%	-24%
Oc1c(Cl)cc(Cl)cc1C=Nc1ccc2c(c1)OCCO2	-4	1%	0%	-5	14µM*	-20%
Cc1cc(C)c(C(=O)/C=C/C=C/c2ccccc2)c(=O)[nH]1	7	-5%	-12%	4	?	0%
CC1(C)CC2CC(C)(CN2S(=O)(=O)c2ccc(C(=O)Nc3ccc(Cl)c(S(=O)(=O)N4CCOCC4)c3)cc2)C1 (configuration not stated)	-13	0%	1%	24	?	13µM*
O=C1NC(=S)N/C1=C\c1cccnc1	2	11%	-9%	.	2µM*	?
Cc1ccc2nc(-c3cccc(N)c3)[nH]c2c1	-7	-20%	2%	-3	7.9µM*	8.9µM*
CN(C1=C(N2CCOCC2)C(=O)c2ccccc2C1=O)c1ccccc1	-82*	.	.	?	14µM*	-26%
FC(F)(F)c1cccc(NC(=S)N(CCCN2CCCC2)Cc2cccn2Cc2ccc(Cl)cc2)c1	-13	4%	-3%	-10	14µM*	?
COc1c(CO)cc(CO)cc(CO)c1=O	.	10%	.	.	7%	7%
S=C(NCc1ccccc1)Nc1ccc(Cl)cc1	-5	8%	-10%	6	4.5µM*	?
COc1ccc(/C=N/Nc2ncnc3scc(-c4ccccc4)c23)cc1OC	-12	2%	?	-20	3.5µM*	0.89µM*
COc1ccc(C(C[N+](=O)[O-])c2c(C)[nH]n(-c3ccccc3)c2=O)cc1 (configuration not stated)	6	.	-25%	3	13µM*	?
CCOC(=O)c1ccc2[nH]c(C)c(C)c2c1	-9	.	.	-2	.	.
COc1ccc(NS(=O)(=O)c2csc(C(=O)N3CCCC3)c2)c(OC)c1	9	.	3%	.	38%	2%
COc1cc(/C=C2\C(C)=C(C#N)c3nc(N)c(C#N)c(C)c32)ccc1OCC(=O)O	-73*	-14%	?	-18	2%	-2%
NC(=O)c1cc([N+](=O)[O-])ccc1NCc1cccc2ccccc12	-19	.	.	-7	.	.
Cc1cc(C)c2nc(NC(=O)c3ccco3)sc2c1	12	.	13%	.	4.5µM*	10µM*
COCCCNC(=S)NNC(=S)Nc1ccc(F)cc1F	1	0%	-4%	-2	7.1µM*	-17%
CCC(=NNC(=O)c1ccc2c(c1)nc(C)n2CC)c1cc(F)ccc1O	-17	.	.	?	.	.
CC1=CN2C(=N)/C(=C/c3cn(CCCOc4ccccc4C)c4ccccc34)C(=O)N=C2S1	-3	-3%	.	0	?	?
